# USP30 inh – blocks human USP30 ubiquitin-rhodamine cleavage | actives 5.3% (n = 47,000) | Q70CQ3 | purified USP30, Ub-rhodamine cleavage fluorescence | inhibition, % at 25 µM
# Target sequence (Q70CQ3 whole entry, looked up): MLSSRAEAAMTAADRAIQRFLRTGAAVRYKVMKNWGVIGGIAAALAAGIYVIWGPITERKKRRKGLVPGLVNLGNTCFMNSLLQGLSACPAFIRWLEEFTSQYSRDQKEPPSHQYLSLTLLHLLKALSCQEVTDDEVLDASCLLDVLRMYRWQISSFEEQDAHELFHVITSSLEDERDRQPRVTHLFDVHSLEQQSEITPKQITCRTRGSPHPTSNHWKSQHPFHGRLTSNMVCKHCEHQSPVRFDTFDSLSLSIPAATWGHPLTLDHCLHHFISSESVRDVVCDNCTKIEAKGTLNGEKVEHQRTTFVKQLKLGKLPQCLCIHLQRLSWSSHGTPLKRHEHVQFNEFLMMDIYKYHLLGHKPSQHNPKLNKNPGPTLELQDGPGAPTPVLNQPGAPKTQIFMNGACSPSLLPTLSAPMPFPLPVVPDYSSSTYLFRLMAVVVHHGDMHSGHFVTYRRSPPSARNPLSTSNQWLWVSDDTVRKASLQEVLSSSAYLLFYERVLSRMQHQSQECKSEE
# USP17 inh – inhibitors of human USP17 deubiquitinase; inhibition, % at 50 µM; actives 6.5% (n = 47,000); purified USP17, Ub-rhodamine cleavage fluorescence, 3 h; A8MUK1; AID 1645855
# USP28 inh – inhibitors of human USP28 deubiquitinase; purified USP28, Ub-rhodamine cleavage fluorescence, 30 min; actives 3% (n = 47,000); AID 1645857; Q96RU2; inhibition, % at 25 µM
# An asterisk follows results filed as active; i = inactive; · = no result given. A selection: hits, their analogues and other compounds. The true share with any hit is near 11%. Cut-off read from the data, not from the text of the source: active = inhibition above about 30%; inactive = the rest.
SMILES,USP30 inh,USP17 inh,USP28 inh
O=C(c1cc2c(s1)CN(C1CC1)C2)N1CCN(c2ccc(F)cc2)CC1,0,0,0
Cc1ccc(CNC(=O)C2Oc3ccccc3NC2=O)cc1 (stereo unspecified),-10,·,-1
CCc1ccccc1NC(=O)CCc1nc(-c2cccnc2)no1,-14,-32,-7
CCCN(C)C(=O)c1csc(-c2ccc(N3CCCC3)nc2)n1,-31,-5,-10
O=C(Nc1ccc(F)cc1F)NC1CCN(c2ccccc2)C1=O (stereo unspecified),5,73*,45*
CCOc1ccc(-c2nc3c(c(SCC(N)=O)n2)Cc2cc(C)ccc2O3)cc1,2,26,-8
O=C(Nc1ccc2nc(CCc3ccccc3)[nH]c2c1)c1ccncc1,20,5,6
CN(CCC(=O)N1CCCC1c1nnc2n1CCNCC2)c1cccc(F)c1 (stereo unspecified),3,4,0
CCOC(=O)c1cc2c(ccn2-c2ccc(F)cc2)n1CC(=O)NC1CCCCC1,0,25,14
COCCNC(=O)C1c2ccccc2C(=O)N(Cc2ccccc2)C12CCCC2 (stereo unspecified),32*,-1,12
COc1cccc(CNS(=O)(=O)c2ccc3[nH]c(=O)[nH]c3c2)c1,-4,8,18
Cc1cc(C)n2nc(CNc3cccc(Cl)c3)nc2n1,10,11,73*
COc1ccc(CC(=O)Nc2cnc3ccc(C(=O)NCc4ccncc4)cn3c2=O)cc1,-14,30*,2
COc1ccc(CCNC(=O)CN2CCN(Cc3ccccc3F)C2=O)cc1OC,18,6,6
CCCOc1ccc(C2CN3C(=O)CN(CCCN4CCOCC4)C(=O)[C@]3(C)c3[nH]c4ccccc4c32)cc1OCC (stereo partly specified),-34,-6,-12
Cc1ccnc(C2CN(C(=O)c3ccc4[nH]c(C)c(C)c4c3)CCO2)n1 (stereo unspecified),i,-105,-130
O=C(c1csc2c1CCCC2)N1CCN(C(c2ccccc2)c2ccccc2)CC1,31*,2,3
O=C(NCc1ccc(Cl)cc1)c1ccc(N2CCCS2(=O)=O)cc1,17,64*,45*
CCOC(=O)c1ccc(NC(=O)c2cnn3c4c(cnc23)CCCCC4)cc1,-118,-9,-21
Cc1ccc(NS(=O)(=O)c2cc(NC(=O)CCOc3ccccc3C)ccc2C)c(C)c1,28,17,12
CCc1nnc(-c2nnc(NCCCN3CCOCC3)c3ccccc23)o1,21,13,13
CN1CCN(C(=O)C2CCN(c3nccnc3Sc3ccccc3)CC2)CC1,9,6,11
O=C(NCc1ccc(-c2nc3cnccc3o2)cc1)c1ccccc1Br,25,68*,14
CC(OC(=O)CNS(=O)(=O)c1ccc2ccccc2c1)C(=O)Nc1ccc(Cl)cc1Cl (stereo unspecified),46*,·,21
O=C(COC(=O)c1ccc2c(c1)S(=O)(=O)N=C1CCCCCN12)NCCc1ccc(F)cc1,5,·,2
SMILES,USP30 inh,USP17 inh,USP28 inh
O=C(COc1nc2ccccc2nc1N1CCOCC1)Nc1ccc(F)cc1,38*,21,7
CCCOc1ccc(C2CN3C(=O)N(c4ccccc4)C(=O)[C@]3(C)c3[nH]c4ccccc4c32)cc1OCC (stereo partly specified),30,6,9
CC(O)CN1CC(O)=C(c2nc(-c3ccccc3)cs2)C1=N (stereo unspecified),-14,3,-7
O=C(Nc1nnc2ccccn12)c1ccccc1Br,3,1,-3
CC(C)OC(=O)c1cc2c(ccn2C)n1CC(=O)N1C(C)CCCC1C (stereo unspecified),i,-145,-213
Cc1ccc(-c2cn(CC(=O)NCc3ccc(F)cc3)c(=O)o2)cc1,-6,-3,-6
O=C(NCCc1ccc(Cl)cc1)c1ccc(CNS(=O)(=O)c2ccccc2)cc1,84*,1,60*
Cc1nn(-c2ccc([N+](=O)[O-])cc2)c(C)c1-c1nc2ccccc2[nH]1,63*,5,37*
COc1ccc(NC(=O)CC(=O)c2ccc([N+](=O)[O-])cc2)cc1S(=O)(=O)Nc1ccc(Cl)cc1,61*,38*,26
O=C(NCc1cccnc1)c1ccc(Cn2cnc3ccccc3c2=O)o1,20,7,23
Cc1cc(C)n(-c2cc(Oc3ccccc3Br)nc(C)n2)n1,-9,6,-4
Cc1ccc2c(c1)C(=O)c1c(O)cccc1C2=O,11,1,3
Cc1csc2nc(COC(=O)c3ccccc3NC(=O)C(C)C)cc(=O)n12,-39,11,-4
COc1ccccc1-n1ccn2cc(-c3ccc(C)c(C)c3)nc2c1=O,16,31*,7
COc1ccc(-n2c(SCC(=O)c3c[nH]c4ccccc34)nnc2-c2ccccc2)cc1OC,6,-8,-6
COc1ccc(-n2nc3c(c2NC(=O)/C=C\c2ccccc2)CS(=O)(=O)C3)cc1,-10,-10,-9
COc1cccc(Cc2nc(-c3cn(-c4ccccc4)nn3)no2)c1,-59,-4,-30
O=C(c1ccc(OCC2CCN(C(=O)C3CCCC3)CC2)cc1)N1CCOCC1,-22,-15,-6
CN1C[C@@H]2C[C@H](NC(=O)NC3CCOCC3)CN2Cc2ccccc21,-82,-20,-24
Cc1scc2nc(C(=O)Nc3ccc4c(c3)OCO4)nc(N3CCOCC3)c12,19,23,32*
Cc1ccccc1-c1nc(SCC(=O)N2CCCC2)c2c(=O)n(C)c(=O)n(C)c2n1,43*,9,0
CCCCCCCCCCCC1=C(O)C(=O)C=C(O)C1=O,97*,100*,98*
CC1(C)CC(=O)C2=C(C1)Nc1ccccc1N(C(=O)Cc1ccccc1)C2c1ccc(F)cc1 (stereo unspecified),2,4,0
COc1cccc(-c2cncc(C3CCN(C(=O)c4cnccn4)CC3)n2)c1,-3,-1,-1
c1cncc(-c2cnc3sc(NC4CCCCC4)nn23)c1,25,35*,12
CN(C=C1NC(=O)c2ccc(Cl)cc2N1)CC(=O)Nc1ccc(F)cc1,7,-1,0
CC(Oc1ccc(F)cc1)c1nnc(C2(c3cccc(C(F)(F)F)c3)CCOCC2)o1 (stereo unspecified),15,-29,15
O=C(COC(=O)C(Cc1c[nH]c2ccccc12)NC(=O)c1ccccc1Cl)c1ccc([N+](=O)[O-])cc1 (stereo unspecified),38*,17,13
CC(C)NC(=O)COc1cccc(-c2noc(-c3ccccc3Cl)n2)c1,27,19,0
O=C(CSc1ccc(N2CCOCC2)nn1)Nc1ccc(Cl)cc1,-1,-4,4

# Source: PubChem BioAssay (Buhrlage Lab, Dana-Farber Cancer Institute and Novartis Institutes for BioMedical Research (Cambridge, Mass))
